High-throughput results as filed in PubChem BioAssay.
Rows were chosen to be rich in hits. Some 2.8% of all compounds tested hit in one or more screens of this group.
HepG2 tox: counter-screen for TGF-b inhibitors: cytotoxicity in HepG2 cells; HepG2 CAGA-GFP viability, ATP luminescence, 18 h; Potency, µM (doses to about 46.1 µM), without a hit: top-dose activity change, negative = cytotoxicity, actives largely listed as cytotoxic; 410,000 tested, 0.76% active; AID 588856
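HepG2 CAGA-GFP cells (1000/well, DMEM with 1% FBS) received compound, then TGF-beta at 500 pg/mL final, and were incubated 18 hours at 37 degrees C. Viability was read by CellTiter-Glo luminescence. Media-only wells were set as complete cell-killing and DMSO as no toxicity.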
ATXN viability: cell viability loss in ATXN counter-screen | S2 cells (HEK-293 line with an ATXN2-luciferase reporter) viability, CellTiter-Fluor protease fluorescence, 24 h | 400,000 tested, 0.49% active | Potency, µM (series often up to 56.7 µM), usual class: cytotoxic; also: nearly all actives have a fitted effect of over 40% in size
TGFb inhibitor: blocks TGF-b signaling. Potency, µM (titrated, usually from 46.1 µM), for inactives: at the highest dose activity, negative = inhibition, actives largely listed as inhibitors. 410,000 tested, 1.2% active. AID 588855. HepG2 CAGA-GFP TGF-b/SMAD3 reporter, GFP fluorescence, 18 h; TGF-beta stimulated, 500 pg/mL final; also: % is scaled to controls: 0 for no effect and ±100 for the full control effect; nearly all actives have a fitted effect of over 65% in size
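Per well, imaged GFP fluorescence of HEPG2 CAGA-GFP cells gives the signal; cells get compound, then TGF-beta (500 pg/mL final), 18 h at 37 degrees C; %Activity versus -TGF-beta and +DMSO controls.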
ATXN2 expr inh: inhibitors of ATXN2 expression | AID 1745845 | 360,000 tested, 0.72% active | Potency, µM (titrated, usually from 57 µM), without a hit: at the highest dose activity change, negative = inhibition, most hits filed as inhibitors | HEK-293 ATXN2-luciferase reporter, luminescence, 24 h; also: % is scaled to controls: 0 for no effect and ±100 for the full control effect; nearly all actives have a fitted effect of over 55% in size
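ATXN2-luciferase reporter cells (luciferase flanked by upstream and downstream ATXN2 gene portions) were treated 24 h at 37 °C with compounds at up to 57 uM. SteadyGlo luminescence gave expression; GF-AFC fluorescence gave viability.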
HTT cytoprotect: Huntington cell model cytoprotection by ATP luminescence | AID 1471 | Potency, µM (titrated, usually from 56.4 µM), without a hit: cytoprotection (ATP increase), actives largely listed as activators | 230,000 tested, 0.14% active | PC12 HTT-Q103 induced, cytoprotection, ATP luminescence, 40 h; also: % of control where 0% means no effect; nearly all actives have a fitted effect of over 45% in size
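ATP quantification (ATPlite) reports survival of PC12 cells in which tebufenozide, 100 nM final, switches on Htt exon 1 with 103 glutamines linked to GFP; compounds are titrated.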
HttQ103 aggreg: reduces HttQ103-GFP aggregates in PC12 cells; Potency, µM (series often up to 46.1 µM), without a hit: at the top dose activity change, negative = inhibition, actives largely listed as inhibitors; PC12 HttQ103-GFP aggregates, Acumen cytometry, 40 h; 220,000 tested, 1.1% active; also: % is scaled to controls: 0 for no effect and ±100 for the full control effect; nearly all actives have a fitted effect of over 60% in size
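Multiplexed with ATP-based cell death, this channel scores GFP aggregates in PC12 cells expressing inducible HTTex1-Q103-GFP. Induction used 100 nM tebufenozide; compounds were tested in concentration series.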
Numbers without * were called inactive; i = inactive; ? = inconclusive; . = no result shown; ! = a repeat was not active; [ ] = another dose, or the depositor's remark. Calls follow the shape of the dose curve; as a rule, active = well fitted curve in the direction sought with a large enough effect; inconclusive = small, poorly fitted or top-dose-only effect, or another doubt; inactive = no such curve, though single readings can be large; an effect the other way counts as inactive or inconclusive. Potency is read from the fitted curve at half-maximal effect.

SMILES	HepG2 tox	ATXN viability	TGFb inhibitor	ATXN2 expr inh	HTT cytoprotect	HttQ103 aggreg
O=S(=O)(c1cccc(C(F)(F)F)c1)N1CCN(c2nc(-c3ccccc3)nc3ccccc23)CC1	-7%	.	9%	.	.	.
Cc1oc(-c2ccccc2Cl)nc1CS(=O)CC(=O)N1CCN(c2cccc(C(F)(F)F)c2)CC1 (stereo not drawn)	-105%	.	11µM*	.	.	.
CC(C)CC(N)c1csc(NC(=O)Nc2ccccc2C(C)(C)C)n1 (stereo not drawn)	-100%	i	14µM*	?	.	.
CCCCC(CC)CNC(=O)CCCc1nnc2n(CCC)c(=O)c3sccc3n12 (stereo not drawn)	-22%	18µM*	?	-37%	.	.
O=C(NNC(=S)Nc1cccc(C(F)(F)F)c1)c1ccc(Cl)cc1Cl	-57%	i	?	-23%	5%[10 µM]	11µM*
CSc1nnc(NC(=O)c2nc(S(=O)(=O)Cc3cccc(C)c3)ncc2Cl)s1	-76%	22µM*	?	28µM*	.	.
COc1ccc(C(=O)Oc2cc(N)n(S(=O)(=O)c3ccccc3)n2)cc1	-2%	i	4%	.	0.71µM*	?
CC(C)CC(N)c1csc(NC(=O)NCCc2ccccc2)n1 (stereo not drawn)	-28%	i	-3%	-11%	.	.
Cc1cnc(-n2ncc(C(=O)NCC(C)(C)N3CCOCC3)c2C)nc1-c1cccs1	.	i	.	.	.	.
CC(C)CCN1C(Nc2ccccc2)=NC[C@@H]1CC(C)C	-18%	i	-17%	-11%	.	.
O=C(CCN1CCN(c2ccccc2)CC1)N/N=C/c1ccccc1O	1%	i	?	27µM*	-131%	13µM*
COc1cc(-c2cc(C)c3cccc(OC)c3n2)cc2c1OCCN(C(=O)CCn1ccc(C)n1)C2	.	i	.	.	.	.
N#Cc1cc2ccncc2c2ccccc12	-28%	i	-17%	.	.	.
Cn1c(=O)c2c(nc(CN3CCc4ccccc4C3)n2CC(=O)c2ccccc2)n(C)c1=O	-31%	i	7.9µM*	-5%	-59%[0.074 µM]	.
CCOC(=O)c1ccc(-n2c(C)ccc2C)cc1	-1%	i	14%	2%	5%[0.074 µM]	?
COC(=O)c1c(SCC(=O)Nc2cc(C)cc(C)c2)[nH]c2ccccc2c1=O	10µM*	i	13µM*	?	.	.
COc1ccc(-c2cn(-c3ccc(Cl)cc3)c3[n+]2CCCCC3)cc1	-5%	i	-10%	-22%	-11%[10 µM]	-21%[9.22 µM]
CCOC(=O)CCC(=O)Nc1ccc(S(=O)(=O)N2CCc3ccccc32)cc1	2%	i	-3%	0%	.	.
C=Cc1ccc(Cn2c(C(=O)O)c(CNCc3cccs3)c3ccc(C)cc32)cc1	13µM*	.	?	?	.	.
CSc1nc2ccc(NS(=O)(=O)c3ccc4c(c3)OCCO4)cc2s1	-15%	i	?	-19%	11%[10 µM]	8.9µM*
Cc1ccc(NC(=O)Cc2coc3ccc(C(C)C)cc23)cc1Cl	-32%	?	11µM*	-8%	.	.
COc1cc(/C=C2\SC(=S)NC2=O)ccc1OS(=O)(=O)c1ccccc1	.	.	.	.	11%[10 µM]	?
COCCNC(=O)/C(C#N)=C/C=C/c1ccccc1[N+](=O)[O-]	-7%	?	20µM*	?	?	-10%[9.22 µM]
CCc1oc2ccccc2c1C(=O)c1cc(I)c(O)c(I)c1	.	i	.	5%	28%	12%
O=C(Nc1ccc(Nc2ccccc2)cc1)C(Cl)Cl	-77%	?	13µM*	-16%	28%[10 µM]	?
C[C@H]1[C@H](C)CC[C@]2(C(=O)O)CC[C@]3(C)C(=CC[C@@H]4[C@]5(C)C[C@H](O)[C@@H](O)[C@@](C)(CO)[C@@H]5[C@H](O)C[C@@]43C)[C@H]12	.	.	.	.	-15%[10 µM]	.
Cc1cccc(C)c1NC(=O)c1cc(S(N)(=O)=O)c(Cl)cc1O	.	i	.	17%	.	.
CC[C@@H](C)[C@H](CNC)NC[C@@H](Cc1cccc2ccccc12)NCCc1cccc(C(F)(F)F)c1	-110%	35µM*	?	-22%	.	.
